# Measurements taken from paper PMC4336329 (PLoS ONE, 2015).
# About 14,000 (4.5%) of roughly 310,000 compounds showed an effect of 50% or more. Effects have a minus sign here. The sample holds strong results, similar compounds and a random draw of the others, so the mix is not that of the screen.
# Biological target: human ether-à-go-go-related gene (hERG) potassium channel (human, UniProt Q12809)
# Assay: primary screen, population patch clamp on CHO cells stably expressing hERG; higher = less effect of the substance
# 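Note: peak tail current of the secondary pulse compared with the same well before compound.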
# Chain of human ether-à-go-go-related gene (hERG) potassium channel (Q12809 whole entry, looked up): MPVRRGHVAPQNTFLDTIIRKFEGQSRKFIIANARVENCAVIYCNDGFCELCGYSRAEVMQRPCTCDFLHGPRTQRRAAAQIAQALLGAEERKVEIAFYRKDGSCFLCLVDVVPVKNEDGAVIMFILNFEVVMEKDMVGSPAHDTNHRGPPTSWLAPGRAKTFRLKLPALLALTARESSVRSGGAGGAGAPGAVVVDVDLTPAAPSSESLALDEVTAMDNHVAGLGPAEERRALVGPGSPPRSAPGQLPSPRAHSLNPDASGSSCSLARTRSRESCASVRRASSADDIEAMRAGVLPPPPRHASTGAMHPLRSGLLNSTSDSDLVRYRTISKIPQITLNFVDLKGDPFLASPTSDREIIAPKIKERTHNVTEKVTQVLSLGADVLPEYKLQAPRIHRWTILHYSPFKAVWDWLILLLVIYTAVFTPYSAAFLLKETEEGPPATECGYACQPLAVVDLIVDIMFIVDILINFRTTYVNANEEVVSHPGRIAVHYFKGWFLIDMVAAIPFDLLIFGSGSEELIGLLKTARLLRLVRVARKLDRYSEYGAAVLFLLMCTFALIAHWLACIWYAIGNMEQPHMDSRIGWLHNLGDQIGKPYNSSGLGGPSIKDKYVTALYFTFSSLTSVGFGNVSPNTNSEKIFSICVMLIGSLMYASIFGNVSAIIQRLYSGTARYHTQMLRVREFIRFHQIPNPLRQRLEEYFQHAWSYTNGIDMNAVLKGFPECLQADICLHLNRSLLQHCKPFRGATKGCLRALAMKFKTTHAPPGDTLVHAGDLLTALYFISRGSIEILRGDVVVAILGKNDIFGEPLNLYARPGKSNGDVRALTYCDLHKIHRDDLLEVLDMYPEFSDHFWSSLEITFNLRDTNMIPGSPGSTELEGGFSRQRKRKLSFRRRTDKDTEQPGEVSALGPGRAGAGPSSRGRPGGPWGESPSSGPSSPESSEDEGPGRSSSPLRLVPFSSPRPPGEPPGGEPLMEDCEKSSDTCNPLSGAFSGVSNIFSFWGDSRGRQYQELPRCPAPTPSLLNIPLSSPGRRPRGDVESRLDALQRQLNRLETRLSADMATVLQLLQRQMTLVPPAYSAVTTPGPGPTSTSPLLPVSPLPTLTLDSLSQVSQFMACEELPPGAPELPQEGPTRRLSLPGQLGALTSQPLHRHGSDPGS
row,SMILES,"hERG current change (%, negative = inhibition) at 10uM [%]"
1,O=C(O)CN1CCN(CC(=O)O)CCN(CC(=O)O)CCN(CC(=O)O)CC1,7.18
2,O=C(/C=C/c1cccc([N+](=O)[O-])c1)NCc1ccccc1,-23.2
3,CCOc1ccc2nc(CN3CCN(Cc4ccccc4OCC)C(CCO)C3)ccc2c1 (centres unmarked),-56.9
4,O=C(NCCCN1CCOCC1)c1ccc(N2CCCC2)c([N+](=O)[O-])c1,-16.8
5,Cc1cccc(NC(=O)CCN2CC(C)CC(C)C2)c1.Cl (centres unmarked),-49.2
6,COc1ccc(N2CC(C(=O)Nc3ccc(F)cc3F)CC2=O)cc1 (centres unmarked),-0.618
7,CCn1cc(C(=O)NCCC(C)C)c(=O)c2cc(S(=O)(=O)N3CCCCC3)ccc21,-7.53
8,O=C(NC(=S)Nc1ccccc1C(=O)O)c1ccc(-c2ccc(Br)cc2)o1,28.3
9,Cc1ccc2c(c1)c1c(n2CC(O)CN2CCCCC2C)CCCC1 (centres unmarked),-42.6
10,COc1ccc(CN2CCN(C(c3ccc(F)cc3)c3ccc(F)cc3)CC2)c(OC)c1OC.Cl,-13.3
11,Cc1ccc(NC(=O)c2nnn(-c3ccc4c(c3)OCCO4)c2N)cc1,9.9
12,Cc1ccc(S(=O)(=O)N2CCN(C(=O)COC(=O)c3ccc(Br)o3)CC2)c(C)c1,-10.3
13,CN1CCN(CCOC2c3ccccc3CSc3ccc(Cl)cc32)CC1.O=C(O)/C=C\C(=O)O (centres unmarked),-57.2
14,O=C(C1=C[C@@H](c2ccc(Br)cc2)C[C@@H](OCc2ccc(CO)cc2)O1)N1CCN(Cc2ccc3c(c2)OCO3)CC1,-9.55
15,Cc1nc2c(C)cccc2c2c1CCN2c1ccccc1F,-62.4
16,CC(=O)c1cccc(CN2CCN(Cc3ccc(C)cc3)C(CCO)C2)c1 (centres unmarked),-69
17,O=C(c1ccccc1)c1ccccn1,2.58
18,CC(=O)N(\C=C/C=C/C=C1\Sc2ccccc2C1=O)c1ccccc1,-3.47
19,O=C(Nc1c2c(nn1-c1ccccc1)CS(=O)C2)c1ccco1 (centres unmarked),7.5
20,O=C(CSc1nnc(CNC(=O)c2cccc(C(F)(F)F)c2)o1)NC1CCCC1,5.51
21,CCOC(=O)C1(CCc2ccccc2)CCN(C(=O)CN2CCOC2=O)CC1,14.6

row,SMILES,"hERG current change (%, negative = inhibition) at 10uM [%]"
1,NC(=O)C1CCN(CC(=O)Nc2ccccc2Sc2ccccc2)CC1,-35.3
2,O=C(Nc1ccccc1C(F)(F)F)N1CCN(c2ccccn2)CC1,9.98
3,CN(C)CCNc1nc(-c2ccccc2)nnc1C(F)(F)F,-3.83
4,COc1ccc(NC(=O)CSc2nccn2Cc2ccccc2)cc1,-4.86
5,O=C(C1=C(O)C(=O)N(CCN2CCOCC2)C1c1ccccc1)c1cccs1 (centres unmarked),-2.27
6,CN(C)c1ccc(/C=C2\C(=N)N3N=C(CC(=O)N4CCCC4)SC3=NC2=O)cc1Br,4.09
7,CCCCC(c1nnnn1C1CCCC1)N1CCN(C(=O)c2ccco2)CC1.Cl (centres unmarked),-47
8,O=C(CSc1ccc(-c2ccco2)nn1)Nc1ccc(F)cc1F,-65.8
9,O=C(OCC(=O)N1CCN(C(=O)c2ccco2)CC1)c1cc(-c2ccco2)nc2ccccc12,-69.7
10,Cc1ccccc1OCc1nnc(SCCN2CCCC2)n1-c1ccccc1.Cl,-65.3
11,Cc1ccc2c(c1)C1CN(C)CCC1N2S(=O)(=O)c1cccc(C(F)(F)F)c1 (centres unmarked),-40.1
12,COc1ccc(NC(=O)c2ccc(Br)c(S(=O)(=O)N3CCOCC3)c2)cc1,1.53
13,O=C(OCn1ncc(Cl)c(Cl)c1=O)c1ccc(F)cc1,-3.74
14,CCc1nnc(NC(=O)CSc2nc3cc(OC)c(OC)cc3cc2C)s1,5.07
15,C=CCN(C(=O)CSc1nc2ccsc2c(=O)n1Cc1ccccn1)c1ccccc1,-19.4
16,COc1cc(Cl)ccc1OCc1cc(C(=O)N(C)CCc2c(C)n[nH]c2C)no1,-19.5
17,Cc1ccc(CNC(=O)C2CCCN(c3cnccn3)C2)cc1 (centres unmarked),-40
18,CCN(CC)CCC(c1ccc2c(c1)OCO2)c1c(O)cc(OC)cc1OC (centres unmarked),-73.4
19,O=C(O)CC1(CC(=O)Nc2cc(C(F)(F)F)cc(C(F)(F)F)c2)CCCCC1,18.6
20,Cc1ccccc1NC(=O)CN1C(=O)NC(C)(c2ccc3c(c2)OCO3)C1=O (centres unmarked),9.53
21,Cc1ccc(NC(=O)CNC(=O)c2ccco2)nc1,17.3

row,SMILES,"hERG current change (%, negative = inhibition) at 10uM [%]"
1,O=C(CN1CCN(S(=O)(=O)c2ccc(Br)cc2)CC1)Nc1ccc2c(c1)OCO2,-62.4
2,Cl.Fc1ccccc1COc1ccc(Br)cc1CNCc1ccncc1,-70.2
3,COc1cc(CN2CCC(C(N)=O)CC2)ccc1OCc1ccccc1.O=C(O)C(=O)O,-39.9
4,CCOC(=O)c1c(-c2ccccc2)csc1NC(=O)CCN1CCOCC1.O=C(O)C(=O)O,-33.2
5,COc1ccccc1N1CCN(CC(O)COc2cccc3ccccc23)CC1.Cl.O (centres unmarked),-61
6,Cc1onc(-c2ccccc2)c1NC(=O)N(CCC(=O)O)Cc1ccccc1,2.16
7,O=C(/C=C/c1ccc(O)cc1)c1ccc(O)cc1O,9.4
8,COc1ccc(C(=O)N2CCN(c3ccccc3OC)CC2)cc1,21
9,CCC(=O)Nc1ccc(OCC2CCCO2)cc1 (centres unmarked),7.08
10,c1ccc(Cn2cc(CN3CCCCO3)c(-c3ccc4c(c3)OCO4)n2)cc1,-1.3
11,OC[C@@H]1CCCN1Cc1cn(-c2ccccc2)nc1-c1ccc2c(c1)OCO2,-24.2
12,CCOc1ccccc1NC(=O)c1cc(C(=O)c2cc(OC)ccc2O)coc1=N,-20.3
13,CC(=O)c1ccc(NC(=O)Nc2ccncc2)cc1,15.3
14,CCCCCCn1c(SCCCC)nc2c1c(=O)[nH]c(=O)n2C,1.97
15,NC(=O)C1CCN(C(=O)Cc2ccc(-c3ccccc3)cc2)CC1,1.65
16,Cn1c(CCN2CCN(c3ccccn3)CC2)nc2cc(NC(=O)COc3ccc([N+](=O)[O-])cc3)ccc21,-5.69
17,O=C(c1cc(S(=O)(=O)N2CCOCC2)ccc1Cl)N1CCC(Cc2ccccc2)CC1,-15.9
18,COc1cc2c(cc1NC(=O)CN1CCN(S(=O)(=O)c3ccccc3F)CC1)oc1ccccc12,10.1
19,Cc1cccc(NCc2ccccc2)c1,5.29
20,NC1=Nc2cccc3cccc1c23,21.3
21,N=c1c2c3c(sc2ncn1N)CCCC3,2.04

row,SMILES,"hERG current change (%, negative = inhibition) at 10uM [%]"
1,CCc1ccc2[nH]c(=O)c(-c3ccccc3)c(O)c2c1,17.5
2,O=C(O)c1cccc(S(=O)(=O)N2CC=C(c3ccccc3)CC2)c1,-4.64
3,[Br-].c1ccc(Cn2c(-c3ccccc3)c[n+]3c2SCCC3)cc1,-70.9
4,COc1ccc(OC)c(N(CC(=O)Nc2cccnc2)S(=O)(=O)c2ccc(OC)c(OC)c2)c1,-17.9
5,COC(=O)c1ccc(NC(=O)CN2CCN(CC#N)CC2)cc1.O=C(O)C(=O)O,3.24
6,COCC1CCCCN1Cc1cn[nH]c1-c1ccc(OC)cc1OC (centres unmarked),-25.5
7,O=C(COc1ccccc1)NCC(c1ccco1)N1CCN(c2ccc(F)cc2)CC1 (centres unmarked),-41
8,CC(=O)N1CCN(C(=O)c2cccc(S(=O)(=O)N3CCN(c4ccc(F)cc4)CC3)c2)CC1,-20.1
9,O=C(c1ccccc1)N1CCN(CCc2ccccc2)CC1,-43.6
10,O=C(COC(=O)CCCC1=NS(=O)(=O)c2ccccc2N1)Nc1ccccc1,24.7
11,Cc1ccc2nc(NC(=O)CSc3nc(=O)n(CCN(C)C)c4c3CCCC4)sc2c1,-50.2
12,Cl.OC(COCc1ccc2c(c1)OCO2)CN1CCC(Cc2ccccc2)CC1 (centres unmarked),-87.6
13,O=C1CSc2ccccc2N1Cc1ccccc1F,-55.8
14,N#Cc1ccc(N2CCOCC2)c([N+](=O)[O-])c1,-21.7
15,O=C(CCN1CCN(CC(=O)Nc2ccccc2F)CC1)Nc1ccccc1F,-65.4
16,O=C(O)CCCN=C1NC2(CCCC2)Cc2ccccc21,-39.6
17,COc1ccc(C(=O)N2CCN(c3ccccn3)CC2)cc1,3.55
18,CCOC(=O)C1CCN(C(=O)c2cn(C)c(=O)c3cc(OC)c(OC)cc23)CC1,-11.3
19,COc1cccc(Cn2cc(C)cc(NC(=O)NCc3ccccc3)c2=O)c1,11.9
20,O=C(NC1CC1)c1sccc1-n1cccc1,8.56
